{
  "source": "PubChem BioAssay (NCATS)",
  "note": "Inconclusive results are not listed. Values without a mark were called inactive. Activity calls are given as the source filed them. Calls follow the shape of the dose curve; as a rule, active = well fitted activation curve with a large enough effect; inconclusive = small, poorly fitted or top-dose-only effect; inactive = flat fitted curve, though single readings scatter. Potency is read from the fitted curve at half-maximal effect.",
  "data": [
    {"assay": "Validation screen for small molecules that induce DNA re-replication in SW480 colon adenocarcinoma cells (AID 504364); as to activity (re-replication induction): 0% is about no effect", "conditions": "DNA re-replication phenotype (high-content imaging); series mostly up to 46.1 µM; activity (re-replication induction): at the top concentration", "source_text": "H Molecular Libraries Probe Production Network [MLPCN]\nNIH Chemical Genomics Center [NCGC]\nAssay Provider: Melvin DePamphilis, NICHD, NIH\nEukaryotic cells normally restrict genome duplication to once per cell division. When this process is aberrant, DNA re-replication occurs when cells reinitiate DNA replication before the first round of replication is complete. DNA re-replication induces the DNA damage response, arrests cell proliferation, and triggers apoptosis. The cell cycle components cyclin A, Cdt-1, Cdc6 and geminin are critical regulators of this process and their misregulation results in DNA re-replication in normal and cancer cells. To identify compounds that induce re-replication in normal cells, an image-based assay was used to measure DNA content of nuclei, as detected by the fluorescent DNA binding dye, Hoechst. Cell nuclei were imaged by a fluorescence scanning plate imager and compounds that induce DNA re-replication were identified by the increase of nuclei with elevated fluorescence intensity.#\nFor screening, 250 cells in 5 uL/well were dispensed into black clear 1536-well plates (Aurora) using a solenoid-based dispenser. Following transfer of 23 nL compound or DMSO vehicle by a pin tool, the plates were incubated 48 hr at 37 C and 5% CO2. After addition of 1 uL/well Hoescht stain, the plates were incubated 40 min at 37 C, 5% CO2 and total intensity of fluorescent objects (nuclei) were enumerated by an Acumen Explorer Ex3 (TTP LabTech) fluorescence scanning plate imager (405 nm excitation, 500-530 nm emission).\nKeywords: NIH Roadmap, MLPCN, MLI, MLSMR, qHTS, NCGC, DNA replication, cancer", "units": {"activity (re-replication induction)": "%"}, "values": [
      {"smiles": "N[C@@H](Cn1cc(I)c(=O)[nH]c1=O)C(=O)O", "activity (re-replication induction)": 4.99},
      {"smiles": "C[N+]1(C)CCc2cc3c(cc2C1C1OC(=O)c2c1ccc1c2OCO1)OCO3", "note": "(configuration not stated)", "activity (re-replication induction)": -5.91},
      {"smiles": "COc1cc(CCN)ccc1O", "activity (re-replication induction)": 1.73},
      {"smiles": "CN1CCc2cc(O)cc3c2C1Cc1ccc(O)c(O)c1-3", "note": "(configuration not stated)", "activity (re-replication induction)": 9.49},
      {"smiles": "COc1ccc(-n2nc(C(F)(F)F)cc2-c2ccc(Cl)cc2)cc1", "activity (re-replication induction)": 5.15},
      {"smiles": "COc1ccc(CCN)cc1O", "activity (re-replication induction)": -0.29},
      {"smiles": "N#CC(C#N)=Cc1ccc([N+](=O)[O-])c(O)c1", "activity (re-replication induction)": -0.819},
      {"smiles": "COc1cc([C@@H]2c3cc4c(cc3[C@H](O)C3COC(=O)[C@@H]32)OCO4)cc(OC)c1OC", "note": "(some centres not stated)", "Potency": "32.6 nM (active)"},
      {"smiles": "CC(O)C(C)OC(=O)[C@@H]1C[C@@H]2c3cccc4c3c(cn4C(C)C)C[C@H]2N(C)C1", "note": "(some centres not stated)", "activity (re-replication induction)": 0.818},
      {"smiles": "CP(=O)(O)CCCN", "activity (re-replication induction)": 0.248},
      {"smiles": "N[C@H](CCCCCP(=O)(O)O)C(=O)O", "activity (re-replication induction)": 1.2},
      {"smiles": "COc1ccc2[nH]cc(CCN(C)C)c2c1", "activity (re-replication induction)": 9.66},
      {"smiles": "O=[N+]([O-])c1ccc(O[C@@H]2O[C@H](CO)[C@@H](O)[C@H](O)[C@H]2F)c([N+](=O)[O-])c1", "activity (re-replication induction)": 1.2},
      {"smiles": "CC(=O)OCC1=C(C(=O)[O-])N2C(=O)[C@@H](NC(=O)CCC[C@@H](N)C(=O)[O-])[C@H]2SC1.[Zn+2]", "activity (re-replication induction)": -6.87},
      {"smiles": "COC(=O)c1cc2c(cn1)[nH]c1ccccc12", "activity (re-replication induction)": -0.86},
      {"smiles": "CN1CCN(c2ccc3ccccc3n2)CC1", "activity (re-replication induction)": -11.6},
      {"smiles": "C=CCN1CCC2(C)c3cc(O)ccc3CC1C2C", "note": "(configuration not stated)", "activity (re-replication induction)": -14.4}
    ]}
  ]
}
